# Bioassay records from PubChem.
# A3A deaminase = human APOBEC3A DNA deaminase inhibition. 0.41% of 330,000 active. recombinant A3A, FAM/TAMRA ssDNA deamination fluorescence. AID 493011. P31941. inhibition, % at 20 µM;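 active = at least 40% inhibition at 20 µM here, with at most 30% in a related deaminase screen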
# Target sequence (P31941 whole entry, looked up): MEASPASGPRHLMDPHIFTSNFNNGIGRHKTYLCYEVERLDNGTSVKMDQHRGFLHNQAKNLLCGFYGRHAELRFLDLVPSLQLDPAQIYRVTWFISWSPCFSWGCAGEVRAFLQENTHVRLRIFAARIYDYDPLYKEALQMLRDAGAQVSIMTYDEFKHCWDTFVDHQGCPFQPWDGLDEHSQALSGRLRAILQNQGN
# CR mimetic SO = lowers age-related superoxide in aged yeast cells. 0.18% of 330,000 active. AID 2690. superoxide response (% of plate mean), % at 10 µM. S. cerevisiae aged cells, superoxide DHE fluorescence; hits give low values;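 active = superoxide response under a set limit, about three screen SD below normal, cut at about 65% in these data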;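 also: yeast aged for seven days with compound at 30 °C before DHE staining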
# PfM18AAP inh-1 = blocks P. falciparum M18 aspartyl aminopeptidase; inhibition, % at 7.35 µM; 1.2% of 290,000 active; recombinant PfM18AAP, H-Glu-NHMec fluorogenic cleavage;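 active = inhibition above the campaign mean inhibition over all tested compounds plus 3 SD, cut at about 28% in these data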
# A3G deaminase = blocks human APOBEC3G single-stranded DNA deamination | Q9HC16 | recombinant A3G, ssDNA deamination FAM/TAMRA fluorescence | inhibition, % at 20 µM | 0.28% of 330,000 active | AID 493012;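 active = inhibition of at least 40% at 20 µM, with no more than 30% in the related APOBEC3A deaminase screen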
# ALR inh = blocks human ALR sulfhydryl oxidase activity | P55789 | purified ALR, DTT oxidation, H2O2 HRP-luminol luminescence | inhibition, % (no concentration beside the values) | 3.8% of 290,000 active | AID 485317;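 active = mean replicate inhibition above about 79%, with every replicate also reaching it, limit read from the data; inconclusive = only one of the two criteria met; inactive = mean below limit and not every replicate reaching it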
# Target sequence (P55789 whole entry, looked up): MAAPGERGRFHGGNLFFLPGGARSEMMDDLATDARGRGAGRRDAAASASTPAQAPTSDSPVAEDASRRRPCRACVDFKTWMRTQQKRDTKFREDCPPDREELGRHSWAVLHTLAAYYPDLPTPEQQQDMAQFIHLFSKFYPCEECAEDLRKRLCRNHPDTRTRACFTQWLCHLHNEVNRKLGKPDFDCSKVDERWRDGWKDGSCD
# NRP1-CendR mod = modulators of CendR peptide binding to human neuropilin-1; O14786; FAM-RPARPAR peptide binding to NRP-1, fluorescence polarization; inhibition, % at 25 µM; 0.85% of 360,000 active;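 active = inhibition or corrected inhibition above about 18%, plus a signal ratio from 0.5 to 1.5, limit read from the data, passing the limit was not always enough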
# PfM18AAP inh-2 = confirmation of Plasmodium falciparum M18 aspartyl aminopeptidase inhibitors; shares compounds with PfM18AAP inh-1; 28% of 2,400 active; AID 2170; recombinant PfM18AAP, H-Glu-NHMec fluorogenic cleavage; inhibition, % at 7.35 µM;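 active = mean inhibition over replicate wells above the hit cutoff set for the earlier primary screen, cut at about 29% in these data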
# CTSL1 confirm = Cathepsin L (human) inhibition, confirmation. shares compounds with PfM18AAP inh-1. purified cathepsin L1, Z-Leu-Arg-MCA fluorescence. inhibition, % at 5.96 µM. 2,400 tested, under 10 active;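 active = average inhibition across replicates above the hit cutoff set in the earlier primary screen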
# Hits are given with their value; – = inactive; ? = inconclusive; · = no result shown. A selection: hits, their analogues and other compounds. The true share with any hit is near 5.2%.
SMILES,A3A deaminase,CR mimetic SO,PfM18AAP inh-1,A3G deaminase,ALR inh,NRP1-CendR mod,PfM18AAP inh-2,CTSL1 confirm
Cc1cc(C)c2c(N)c(C(=O)NCc3ccco3)sc2n1,–,–,35.6,–,–,–,–,–
O=c1ccc2cc(O)c(O)cc2o1,–,–,42,–,96,–,30,–
Nc1ccccc1SC(CC(=O)c1ccccc1)c1ccccc1 (stereo not given),·,·,·,·,·,–,·,·
Cc1ccc2sc(N3CCN(C(=O)C4=COCCO4)CC3)nc2c1C,–,–,·,–,–,–,·,·
O=C(CSc1nc2ccccc2c(=O)n1Cc1ccc(C(=O)NC2CC2)cc1)NCc1ccco1,–,–,–,–,–,–,·,·
Cc1cc(C)cc(C(=O)Oc2coc(CSc3nnc(NC(=O)C4CC4)s3)cc2=O)c1,–,–,–,–,·,–,·,·
CCC(=O)NC(O)C(=O)c1ccc(C)cc1 (stereo not given),–,–,–,–,–,–,·,·
Cc1cc(NC(=O)CSCC(=O)N(c2cccc(Cl)c2)C(C(=O)NC2CCCCC2)c2ccc(O)c(O)c2)no1 (stereo not given),–,–,57.4,–,99.0,–,42.9,–
O=C1CC(c2ccccc2)=NN1c1nc(-c2ccccc2)cs1,–,–,32.7,–,·,–,–,–
Cc1ccc(S(=O)(=O)NNC(=S)NC(=O)c2ccc([N+](=O)[O-])cc2)cc1,–,–,48,–,93,–,–,–
O=C(Nn1cnnc1)c1cc(Br)ccc1Cl,–,–,60.0,–,–,–,55.2,–
Cc1c(C#N)c(O)n(CCO)c(=O)c1N=Nc1ccc(S(N)(=O)=O)cc1,–,–,35.5,–,–,–,–,–
NC(=O)NNc1cccc(Cl)n1,–,–,47.0,–,·,–,–,–
Cc1ccc(S(=O)(=O)N2CCC(=O)N(CCOC(=O)Nc3cc(C)cc(C)c3)CC2)cc1,–,–,–,–,–,–,·,·
COc1ccc(-c2cc(-c3ccccc3)nc(NN)n2)cc1OC,–,–,33.8,–,–,–,–,–
O=C(Nc1nc2c(Cl)cccc2s1)C1CC1,–,–,–,–,–,–,·,·
Cc1ccc(/C(O)=C/c2nc3cc(C)ccc3oc2=O)cc1,–,–,38.6,–,–,–,–,–
COCCN(C(=S)Nc1ccc(OC)c(Cl)c1)C1CCN(C(C)C)CC1,–,–,36.3,–,–,–,–,–
COc1cc(C(=O)Nc2ccc(C)cc2C(NCC(=O)NN)c2ccccc2)cc(OC)c1OC (stereo not given),–,–,–,–,–,–,·,·
CCCCC1CC(CSC(=N)N)OC1=O (stereo not given),–,–,–,–,–,–,·,·
COc1cc(N=Nc2ccc3ccccc3c2)ccc1O,–,–,–,–,·,–,·,·
COc1ccc(NC2CC(=O)N(c3cccc(C)c3)C2=O)cc1 (stereo not given),–,–,–,–,–,–,·,·
Cc1ccc(-n2c(C)cc(/C=C3/C(=N)N4C(c5ccccc5)=CSC4=NC3=O)c2C)cc1,–,–,–,–,–,–,·,·
O=C(CCNS(=O)(=O)c1ccccc1)OCc1nc2ccsc2c(=O)[nH]1,–,–,·,–,–,–,·,·
COc1ccc(C(=O)c2cn(-c3cccc(Br)c3)nc2C(C)=O)cc1,–,–,·,–,–,–,·,·
SMILES,A3A deaminase,CR mimetic SO,PfM18AAP inh-1,A3G deaminase,ALR inh,NRP1-CendR mod,PfM18AAP inh-2,CTSL1 confirm
CCn1cc(C(=O)NCc2ccccc2F)c(=O)c2ccc(C)nc21,–,–,–,–,–,–,·,·
Cc1ccc(N2C(=O)c3ccccc3C2C(=O)c2ccc(C)c(C)c2O)cc1 (stereo not given),–,–,42,–,–,–,–,–
Cc1ccc(S(=O)(=O)N/N=C2/CCCCC2C2CCCCC2)cc1[N+](=O)[O-] (stereo not given),–,–,–,–,·,–,·,·
O=S1(=O)CCOC[C@H](Cc2ccccc2)N1Cc1cccc(Cl)c1,–,–,·,–,–,–,·,·
COc1cc(C2Nc3ccccc3NC3=C2C(=O)CC(C)(C)C3)cc(OC)c1OC(C)=O (stereo not given),–,–,–,–,–,–,·,·
N#CCC(=O)N/N=C1\CCCCC1C1CCCCC1 (stereo not given),–,–,44,–,–,–,–,–
Cc1nn(C(C)(C)C)c(OC(=O)C2CCCC2)c1S(=O)(=O)c1ccccc1,·,·,–,·,·,–,·,·
Cc1cc(C)nc(NS(=O)(=O)c2ccc(NC(=O)COc3ccccc3F)cc2)n1,–,–,·,–,–,–,·,·
COc1cccc(NC(=O)CSc2ccc(-c3sc(C)nc3C)nn2)c1,–,–,–,–,–,–,·,·
O=[N+]([O-])c1ccc(N/N=C/c2cccc(O)c2O)cc1,–,–,36.5,–,–,–,–,–
COc1ccccc1CNc1nc(C)c(C(=O)N(C)C)s1,–,·,34.2,–,·,–,–,–
O=C(CSc1nnc(-c2cccc(F)c2)o1)Nc1nncs1,–,–,50.1,–,–,–,–,–
C/C(=N\NC(=O)c1nnn(-c2nonc2N)c1-c1ccc2c(c1)OCO2)c1cccs1,–,–,–,–,–,–,·,·
COc1cc2c(C(=O)N3CCN(c4cccc(Cl)c4)CC3)cn(C)c(=O)c2cc1OC,–,–,–,–,·,–,·,·
Cc1ccc(C(=O)NCC(=O)NCC(=O)OCC(=O)c2ccc([N+](=O)[O-])cc2)cc1,–,–,33.1,–,–,–,–,–
Cc1cc(NC(=O)CSCC(=O)N(c2ccc(F)cc2)C(C(=O)NC2CCCCC2)c2ccc(O)c(O)c2)no1 (stereo not given),–,–,68.0,–,–,–,52.1,–
Cc1cc(C)n2cc(COc3ccccc3)nc2n1,–,–,–,–,–,–,·,·
COCC(C)NC(=O)NC1(C(F)(F)F)Oc2ccc(Cl)cc2O1 (stereo not given),–,–,79.5,–,–,–,66.1,–
O=C(NCCN1CCOCC1)NC1(C(F)(F)F)Oc2ccc(Cl)cc2O1 (stereo not given),·,–,87.0,·,99.0,–,88.9,–
COc1ccc(/C=N/NC(=O)c2cc(O)c(O)c(O)c2)cc1Cn1cc([N+](=O)[O-])cn1,·,·,48.5,·,·,–,–,–
Cc1ccc(-c2csc(N/N=C/c3ccco3)n2)c(C)c1,–,–,32.6,–,–,–,–,–
Oc1ccc(/C=N/Nc2cccc(Cl)n2)c(O)c1,–,–,58.1,–,·,–,57.3,–
Nc1nc2c(s1)COc1ccccc1-2,–,–,–,–,·,–,·,·
Cc1ccccc1-n1c(-c2csc(C)c2C)n[nH]c1=S,–,–,–,–,–,–,·,·
Oc1c(C(c2ccccc2)N2CCc3ccccc3C2)sc2ncnn12 (stereo not given),–,–,58.2,–,–,–,–,–
Cc1cc(C)c(NC(=S)NCC2CCN(C(C)c3ccccc3)C2)c(C)c1 (stereo not given),–,–,53.0,–,–,–,–,–
O=c1c2cn[nH]c2[nH]c(=S)n1-c1ccccc1Cl,–,–,37.3,–,–,–,–,–
COc1cccc(OCc2cc(C(=O)NCc3ccccn3)no2)c1,–,–,–,–,–,–,·,·
NC(=O)C1CCN(C(=O)C(=O)c2cn(CC(=O)N3CCCC3)c3ccccc23)CC1,–,–,43.0,–,–,–,–,–
